Experimental data from PubChem BioAssay AID1932 (Vanderbilt High Throughput Screening Facility, 2009).

target: Muscarinic acetylcholine receptor M1 (Rattus norvegicus) (UniProt P08482); assay: rat M1 acetylcholine curve fold-shift by analogs, SAR follow-up, selectivity assay for M4 PAM project, cell-based, ACh fold-shift, calcium mobilization (AID 1932); settings: rM1-expressing cells, ACh CRC fold-shift; series mostly up to 1 µM; ACh response, % max: at the top concentration
Sequence (P08482 whole entry, looked up): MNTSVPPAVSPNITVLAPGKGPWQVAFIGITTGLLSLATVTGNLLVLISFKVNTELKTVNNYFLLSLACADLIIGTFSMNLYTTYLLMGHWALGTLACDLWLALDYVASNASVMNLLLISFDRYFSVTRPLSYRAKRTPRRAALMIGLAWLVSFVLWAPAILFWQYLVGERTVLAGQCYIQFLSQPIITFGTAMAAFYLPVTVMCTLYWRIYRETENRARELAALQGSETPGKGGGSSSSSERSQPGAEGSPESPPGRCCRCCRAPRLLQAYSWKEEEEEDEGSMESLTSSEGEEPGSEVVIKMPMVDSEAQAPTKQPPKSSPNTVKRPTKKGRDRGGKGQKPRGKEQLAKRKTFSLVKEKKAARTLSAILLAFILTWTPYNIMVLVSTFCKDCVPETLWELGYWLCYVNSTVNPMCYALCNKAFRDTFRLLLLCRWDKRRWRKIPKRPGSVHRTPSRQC

ACh response, % max, inactive:
COc1ccc(CNC(=O)c2sc3nc(OCc4ccncc4)cc(C)c3c2N)cc1 96.3
Cc1cc(OCc2ccncc2)nc2sc(C(=O)NCc3cc(F)ccc3F)c(N)c12 92.8
Cc1cc(OCc2ccncc2)nc2sc(C(=O)NCc3cccc(F)c3F)c(N)c12 92.3
Cc1cc(OCCN2CCOCC2)nc2sc(C(=O)NC(C)(C)C)c(N)c12 93.7
